We go through 37 compounds from paper PMC5540273 (PLoS ONE, 2017).
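Also: KINOMEscan kinase panel screen.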

One test deals with VRK2. The note with it: concentration: 1 μM,replicates: in singlicate; n = 1.
For `CS(=O)(=O)Nc1ccc(-c2ccnc3[nH]ccc23)cc1` [GSK993273], the “%Inh” value worked out at 0%.

For `O=C(NCC1CC1)c1ccc(-c2cc(C(=O)NC3CC3)ccc2F)cc1` [GW810445], the “%Inh” value is reported as 19%.

For `Cc1cccc2c(-c3ccncc3)c(-c3ccc(F)cc3)nn12.Cl` [GW461487], the “%Inh” value is 0%.

Regarding `Cn1ccc2ncnc(Oc3ccc(NC(=O)Nc4cnn(C(C)(C)C)c4)c(Cl)c3)c21`, the “%Inh” value was found to be 0%.

On to `Cn1cc(-c2cccc3c(N)c(C(N)=O)nnc23)cn1`, for which the “%Inh” value stood at 1%.

Take `C[C@@H]1CCN(C(=O)N2CCCC2)C[C@@H]1N(C)c1ncnc2[nH]ccc12`: the “%Inh” value turned out to be 0%.

Regarding `Cl.Nc1n[nH]c2cc(-c3ccccn3)ccc12` [GSK2189892], the “%Inh” value stood at 0%.

Consider `Cl.c1ccc(Oc2ccc(Nc3ccnc4cc(-c5ccc(CN6CCNCC6)o5)ccc34)cc2)nc1` [GW567142], for which the “%Inh” value was 0%.

With `CCNCC(Cc1ccccc1)NC(=O)c1cc(Br)c(-c2ccnc3[nH]ccc23)s1.Cl.Cl` (centres unmarked) [GSK1383280], the “%Inh” value turned out to be 0%.

For `Cc1ccc(Nc2ccnc(Nc3ccc4c(c3)CS(=O)(=O)C4)n2)cc1O.Cl` [GW579362], the “%Inh” value worked out at 0%.

For `COc1cccc(C2=C(Nc3cccc(Cl)c3)C(=O)NC2=O)c1` [SB-341556], the “%Inh” value is reported as 0%.

With `CCN1CCN(CCCC(=O)Nc2n[nH]c3nc(-c4ccc(O)cc4)c(Br)cc23)CC1` [SB-731579], the “%Inh” value worked out at 69%.

Take `CSc1nccc(-c2c(-c3ccc(F)cc3)ncn2CCCN2CCOCC2)n1.Cl` [SB-217146]: the “%Inh” value amounted to 30%.

In the case of `COc1cc2nccc(Nc3ccc(Oc4ccccc4)cc3)c2cc1OC.Cl` [GI261656], the “%Inh” value was 5%.

As for `CS(=O)c1ccc(-c2coc3ccc(-c4n[nH]c(=O)o4)cc23)cc1` (centres unmarked), the “%Inh” value is recorded as 0%.

In the case of `Cn1ccc2ncnc(Oc3ccc(NC(=O)Nc4ccnc(C(F)(F)F)c4)c(Cl)c3)c21`, the “%Inh” value is given as 0%.

Consider `CN1CCN(CCCNc2nccc(-c3c(-c4ccc(F)cc4)nn4cc(C(N)=O)ccc34)n2)CC1` [GW622475], for which the “%Inh” value turned out to be 0%.

Take `O=C(NOCC1CC1)c1cc(Br)c(F)c(F)c1Nc1ccc(I)cc1Cl`: the “%Inh” value amounted to 0%.

Consider `COc1cccc(CNC(=O)NC2CCN(c3ccnc(Nc4cc(OC)c(OC)c(OC)c4)n3)C2)c1` (centres unmarked) [GSK1379765], for which the “%Inh” value is recorded as 0%.

On to `COc1cc(Nc2nccc(N3CCC(NC(=O)c4cccc(C#N)c4)C3)n2)cc(OC)c1OC` (centres unmarked) [GSK1379751], for which the “%Inh” value was found to be 0%.

For the compound `COC(=O)c1cccc(NC(=O)NC2CCN(c3ccnc(NCc4ccc(F)cc4)n3)CC2)c1` [GSK1379860], the “%Inh” value was 7%.

Take `Cn1ccc2ncnc(Oc3ccc(NC(=O)Nc4cc(C(C)(C)C)on4)c(Cl)c3)c21`: the “%Inh” value turned out to be 19%.

As to `O=C1NCCc2[nH]c(-c3ccncc3)cc21`, the “%Inh” value is given as 19%.

On to `Nc1nccc(-c2ccc3c(N)n[nH]c3c2)n1` [GSK1034945], for which the “%Inh” value worked out at 0%.

`CC(=O)Nc1ccc(-c2cc3ncnc(SCC(=O)O)c3s2)cc1`: the “%Inh” value was 0%.

For `NC(=O)c1ccc(-c2cc3ncnc(SCC(=O)O)c3s2)cc1`, the “%Inh” value was 0%.

Regarding `Cc1cccc(-c2nc(Nc3ccncc3)c3sccc3n2)n1` [GW869641], the “%Inh” value worked out at 39%.

As to `Cn1ccc2ncnc(Oc3ccc(NC(=O)Nc4cncc(C(F)(F)F)c4)c(Cl)c3)c21`, the “%Inh” value was determined as 0%.

As to `OCCn1cc(-c2cnc3nnn(Cc4ccc5ncccc5c4)c3n2)cn1`, the “%Inh” value was determined as 0%.

Consider `C[C@@H]1CNc2c(sc3ccc4nc(-c5ccc(O)cc5)ccc4c23)C(=O)N1`, for which the “%Inh” value turned out to be 17%.

With `FC(F)(F)c1cc(Br)cc(Nc2nccc(-c3cnn4ncccc34)n2)c1` [GW810578], the “%Inh” value turned out to be 4%.

Take `NC(=O)Nc1sc(-c2ccc(F)cc2)cc1C(N)=O` [GW789449]: the “%Inh” value is given as 0%.

In the case of `c1ccc(Oc2ccc(Nc3ccnc4ccc(-c5ccccn5)cc34)cc2)cc1` [GW407034], the “%Inh” value is 0%.

With `CCn1c(-c2nonc2N)nc2cncc(CNC3CCNCC3)c21.Cl` [SB-747651], the “%Inh” value was found to be 9%.

For the compound `CN(c1ccccc1CNc1nc(Nc2ccc3c(c2)CC(=O)N3)ncc1C(F)(F)F)S(C)(=O)=O`, the “%Inh” value was 0%.

With `Cc1ccc(C(=O)Nc2ccc(Oc3ccc4nc(NC(=O)C5CC5)cn4c3)c(F)c2)c(=O)n1-c1ccccc1`, the “%Inh” value is 0%.

For `C[C@@H](Oc1cc(-n2cnc3ccc(-c4ccncc4)cc32)sc1C(N)=O)c1ccccc1Cl` [GSK483724], the “%Inh” value stood at 0%.

In a further test the test system is WEE1. The note with it: concentration: 1 μM,replicates: in singlicate; n = 1.
Regarding `CS(=O)(=O)Nc1ccc(-c2ccnc3[nH]ccc23)cc1` [GSK993273], the “%Inh” value is recorded as 5%.

For `O=C(NCC1CC1)c1ccc(-c2cc(C(=O)NC3CC3)ccc2F)cc1` [GW810445], the “%Inh” value turned out to be 0%.

For the compound `Cc1cccc2c(-c3ccncc3)c(-c3ccc(F)cc3)nn12.Cl` [GW461487], the “%Inh” value was found to be 8%.

In the case of `Cn1ccc2ncnc(Oc3ccc(NC(=O)Nc4cnn(C(C)(C)C)c4)c(Cl)c3)c21`, the “%Inh” value is 0%.

As to `Cn1cc(-c2cccc3c(N)c(C(N)=O)nnc23)cn1`, the “%Inh” value amounted to 3%.

Regarding `C[C@@H]1CCN(C(=O)N2CCCC2)C[C@@H]1N(C)c1ncnc2[nH]ccc12`, the “%Inh” value was found to be 0%.

Take `Cl.Nc1n[nH]c2cc(-c3ccccn3)ccc12` [GSK2189892]: the “%Inh” value was determined as 4%.

For `Cl.c1ccc(Oc2ccc(Nc3ccnc4cc(-c5ccc(CN6CCNCC6)o5)ccc34)cc2)nc1` [GW567142], the “%Inh” value was 8%.

As for `CCNCC(Cc1ccccc1)NC(=O)c1cc(Br)c(-c2ccnc3[nH]ccc23)s1.Cl.Cl` (centres unmarked) [GSK1383280], the “%Inh” value came to 0%.

Regarding `Cc1ccc(Nc2ccnc(Nc3ccc4c(c3)CS(=O)(=O)C4)n2)cc1O.Cl` [GW579362], the “%Inh” value is given as 50%.

Consider `COc1cccc(C2=C(Nc3cccc(Cl)c3)C(=O)NC2=O)c1` [SB-341556], for which the “%Inh” value is 5%.

With `CCN1CCN(CCCC(=O)Nc2n[nH]c3nc(-c4ccc(O)cc4)c(Br)cc23)CC1` [SB-731579], the “%Inh” value was determined as 0%.

With `CSc1nccc(-c2c(-c3ccc(F)cc3)ncn2CCCN2CCOCC2)n1.Cl` [SB-217146], the “%Inh” value turned out to be 0%.

Take `COc1cc2nccc(Nc3ccc(Oc4ccccc4)cc3)c2cc1OC.Cl` [GI261656]: the “%Inh” value is reported as 0%.

As to `CS(=O)c1ccc(-c2coc3ccc(-c4n[nH]c(=O)o4)cc23)cc1` (centres unmarked), the “%Inh” value is 2%.

Turning to `Cn1ccc2ncnc(Oc3ccc(NC(=O)Nc4ccnc(C(F)(F)F)c4)c(Cl)c3)c21`, the “%Inh” value is given as 0%.

As to `CN1CCN(CCCNc2nccc(-c3c(-c4ccc(F)cc4)nn4cc(C(N)=O)ccc34)n2)CC1` [GW622475], the “%Inh” value is reported as 2%.

For the compound `O=C(NOCC1CC1)c1cc(Br)c(F)c(F)c1Nc1ccc(I)cc1Cl`, the “%Inh” value is given as 0%.

Consider `COc1cccc(CNC(=O)NC2CCN(c3ccnc(Nc4cc(OC)c(OC)c(OC)c4)n3)C2)c1` (centres unmarked) [GSK1379765], for which the “%Inh” value amounted to 30%.

Turning to `COc1cc(Nc2nccc(N3CCC(NC(=O)c4cccc(C#N)c4)C3)n2)cc(OC)c1OC` (centres unmarked) [GSK1379751], the “%Inh” value is 0%.

With `COC(=O)c1cccc(NC(=O)NC2CCN(c3ccnc(NCc4ccc(F)cc4)n3)CC2)c1` [GSK1379860], the “%Inh” value is recorded as 8%.

As to `Cn1ccc2ncnc(Oc3ccc(NC(=O)Nc4cc(C(C)(C)C)on4)c(Cl)c3)c21`, the “%Inh” value came out at 0%.

`O=C1NCCc2[nH]c(-c3ccncc3)cc21`: the “%Inh” value came to 13%.

Turning to `Nc1nccc(-c2ccc3c(N)n[nH]c3c2)n1` [GSK1034945], the “%Inh” value is reported as 35%.

In the case of `CC(=O)Nc1ccc(-c2cc3ncnc(SCC(=O)O)c3s2)cc1`, the “%Inh” value is on record as 0%.

Take `NC(=O)c1ccc(-c2cc3ncnc(SCC(=O)O)c3s2)cc1`: the “%Inh” value is given as 0%.

Consider `Cc1cccc(-c2nc(Nc3ccncc3)c3sccc3n2)n1` [GW869641], for which the “%Inh” value is listed as 20%.

In the case of `Cn1ccc2ncnc(Oc3ccc(NC(=O)Nc4cncc(C(F)(F)F)c4)c(Cl)c3)c21`, the “%Inh” value was found to be 0%.

In the case of `OCCn1cc(-c2cnc3nnn(Cc4ccc5ncccc5c4)c3n2)cn1`, the “%Inh” value was 0%.

With `C[C@@H]1CNc2c(sc3ccc4nc(-c5ccc(O)cc5)ccc4c23)C(=O)N1`, the “%Inh” value is on record as 17%.

Regarding `FC(F)(F)c1cc(Br)cc(Nc2nccc(-c3cnn4ncccc34)n2)c1` [GW810578], the “%Inh” value is on record as 5%.

`NC(=O)Nc1sc(-c2ccc(F)cc2)cc1C(N)=O` [GW789449]: the “%Inh” value is reported as 30%.

Turning to `c1ccc(Oc2ccc(Nc3ccnc4ccc(-c5ccccn5)cc34)cc2)cc1` [GW407034], the “%Inh” value came out at 15%.

For `CCn1c(-c2nonc2N)nc2cncc(CNC3CCNCC3)c21.Cl` [SB-747651], the “%Inh” value came out at 8%.

In the case of `CN(c1ccccc1CNc1nc(Nc2ccc3c(c2)CC(=O)N3)ncc1C(F)(F)F)S(C)(=O)=O`, the “%Inh” value stood at 0%.

On to `Cc1ccc(C(=O)Nc2ccc(Oc3ccc4nc(NC(=O)C5CC5)cn4c3)c(F)c2)c(=O)n1-c1ccccc1`, for which the “%Inh” value is reported as 0%.

On to `C[C@@H](Oc1cc(-n2cnc3ccc(-c4ccncc4)cc32)sc1C(N)=O)c1ccccc1Cl` [GSK483724], for which the “%Inh” value came out at 46%.
